Bioassay records (PubChem BioAssay)
Hits are enriched below; roughly 2.4% of the tested compounds scored in any of these assays.
A3G deaminase = APOBEC3G DNA deaminase inhibitors, primary screen, biochemical, fluorescence, single-stranded DNA substrate, uHTS | 330,000 tested, 0.28% active | DNA dC->dU-editing enzyme APOBEC-3G (Homo sapiens), Q9HC16 | inhibition, % at 20 µM | recombinant A3G, ssDNA deamination FAM/TAMRA fluorescence;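 active means inhibition of at least 40% at 20 µM, with no more than 30% in the related APOBEC3A deaminase screen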;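 further: plate controls were DMSO wells with A3G for no effect and wells lacking A3G enzyme for full effect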
Target sequence (Q9HC16 whole entry, looked up): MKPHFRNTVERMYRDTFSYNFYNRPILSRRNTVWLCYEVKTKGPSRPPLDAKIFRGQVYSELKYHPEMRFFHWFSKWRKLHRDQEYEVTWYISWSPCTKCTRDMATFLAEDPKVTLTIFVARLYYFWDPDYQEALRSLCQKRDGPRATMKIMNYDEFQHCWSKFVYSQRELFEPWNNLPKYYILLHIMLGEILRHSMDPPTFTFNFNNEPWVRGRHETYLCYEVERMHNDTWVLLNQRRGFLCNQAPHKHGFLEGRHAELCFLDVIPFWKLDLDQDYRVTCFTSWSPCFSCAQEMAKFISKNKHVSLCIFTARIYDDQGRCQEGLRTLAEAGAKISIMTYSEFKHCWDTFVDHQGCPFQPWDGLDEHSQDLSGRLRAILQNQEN
ADAM10 inh = human ADAM10 inhibitors, primary screen, biochemical, QFRET, HTS; Disintegrin and metalloproteinase domain-containing protein 10 (Homo sapiens), O14672; recombinant ADAM10, EDANS/DABCYL FRET peptide cleavage, 3 h; inhibition, % at 7 µM; AID 720582, 2013; 370,000 tested, 0.62% active;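 active means inhibition above a per-campaign cutoff equal to the mean of compounds falling between control-based bounds plus 3 SD, cut at about 20% in these data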;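 further: 0% = DMSO wells while the 100% control is not disclosed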
APOBEC3A inh = APOBEC3A ssDNA deaminase inhibitors, primary screen, selectivity assay for APOBEC3G inhibitor project, biochemical, FAM/TAMRA oligo cleavage fluorescence | DNA dC->dU-editing enzyme APOBEC-3A (Homo sapiens), P31941 | recombinant A3A, FAM/TAMRA ssDNA deamination fluorescence | inhibition, % at 20 µM | 330,000 tested, 0.41% active | AID 493011, 2011;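 active means at least 40% inhibition at 20 µM here, with at most 30% in a related deaminase screen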;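 further: plate controls were A3A with DMSO for no effect and wells lacking A3A enzyme for full effect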
Target sequence (P31941 whole entry, looked up): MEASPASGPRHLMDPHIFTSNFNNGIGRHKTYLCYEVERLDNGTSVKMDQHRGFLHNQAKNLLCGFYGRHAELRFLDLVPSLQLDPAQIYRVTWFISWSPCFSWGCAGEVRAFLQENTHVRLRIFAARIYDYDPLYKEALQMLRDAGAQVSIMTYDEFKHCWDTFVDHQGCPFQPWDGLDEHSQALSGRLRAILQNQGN
ADAM17 inh = ADAM17 inhibitors, primary screen, biochemical, QFRET | inhibition, % at 6.95 µM | recombinant ADAM17, EDANS/DABCYL FRET peptide cleavage | Disintegrin and metalloproteinase domain-containing protein 17 (Homo sapiens), P78536 | 370,000 tested, 0.83% active;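 active means inhibition above the mean of compounds lying between control limits plus 3 SD, set per campaign, cut at about 8.5% in these data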;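 further: 0% = DMSO-only wells as the low control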
CendR NRP1 mod = modulators of CendR peptide binding to NRP-1, primary screen, biochemical, fluorescence polarization, uHTS; Neuropilin-1 (Homo sapiens), O14786; FAM-RPARPAR peptide binding to NRP-1; 360,000 tested, 0.85% active; AID 602438, 2012; inhibition, % at 25 µM;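 active means inhibition or corrected inhibition above about 18%, plus a signal ratio from 0.5 to 1.5, limit read from the data, passing the limit was not always enough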
Active calls of the source: *; x = not tested or not shown.

SMILES | A3G deaminase | ADAM10 inh | APOBEC3A inh | ADAM17 inh | CendR NRP1 mod
COc1ccc([C@H]2CC(=O)C=C(c3ccc4ncccc4c3)C2)cc1 | -12 | -9 | -4 | -3 | 4
Fc1ccc(-c2nnn(Cc3ccc(F)cc3Cl)n2)cc1 | -4 | 3 | -1 | 1 | 1
O=C(NCCc1ccccc1)OCc1cn(-c2cccc(Cl)c2)nn1 | x | 3 | x | -4 | x
COc1cccc(CN2CCN(Cc3ccco3)CC2)c1 | -6 | 0 | -2 | 4 | 22*
CCCCc1c(-c2ccccc2OC)ncn1Cc1cc(F)ccc1F | x | -6 | x | -2 | x
O=C(CCCC(=O)N/N=C\c1ccccn1)N/N=C\c1ccccn1 | -8 | 4 | -4 | 0 | -5
Cc1ccc(S(=O)(=O)N2CCN(C(=O)c3cc4c(C)nn(-c5ccccc5C)c4s3)CC2)cc1 | -4 | 22* | -1 | 9.0* | -11
Cc1ccc(C)c(-n2c(SCC(=O)NC(C(=O)O)C(C)C)nnc2-c2cccc(Cl)c2)c1 (stereo not given) | -10 | -2 | -3 | -2 | 26*
Cc1ccc(NC(=O)c2cc(-c3cc(F)ccc3OCC3CCCO3)n[nH]2)cc1NS(C)(=O)=O (stereo not given) | x | 4 | x | 0 | 28*
CC(=O)N1CCc2cc(S(=O)(=O)N3CCCCC3C)ccc21 (stereo not given) | -10 | 5 | -3 | 0 | 35*
COc1ccc(-c2csc(NC(=O)C3CCCCN3S(=O)(=O)c3ccccc3)n2)cc1 (stereo not given) | -4 | 15 | 2 | 10* | 14
CC(C)CNC(=O)OCc1cn(Cc2cccc(F)c2)nn1 | x | -5 | x | -1 | x
CCNCc1nc2cc(OC)c(OC)cc2c(=O)[nH]1 | -6 | 7 | -6 | -3 | 28*
O=P(c1ccccc1)(c1ccccc1)c1cnc2ccccn12 | x | -5 | x | -2 | x
CCCCn1c(N)c(N(CCOC)C(=O)COC(=O)/C=C/c2ccc(Br)cc2)c(=O)[nH]c1=O | -1 | -3 | 1 | 2 | 23*
COC(=O)c1ccc2nc(-c3ccco3)c(Cc3ccsc3)n2c1 | x | -35 | x | -10 | x
CCCCCCCCN1C(=O)[C@@H](CC(=O)NCCCOC)C[C@@]2(C(=O)OC)C1=C[C@H](C(C)(C)C)O[C@@H]2C | x | 18 | x | 6 | x
Cc1cccc(C(=O)NNC2=C(C(=O)C(F)(F)F)CCC2)c1O | -3 | -8 | -3 | -7 | 58*
Cc1ccc(-c2cc(C#N)c3n(c2=O)CCC3)cc1 | x | -106 | x | -31 | x
CC(C)(C)NC(=O)[C@@H](c1cccnc1)N(C(=O)c1ccco1)c1ccc(C(C)(C)C)cc1 | x | -8 | x | -6 | x
CCn1c(SCc2nc3ccccc3s2)nnc1-c1cccs1 | -8 | -3 | -4 | -2 | -37
CC(Nc1nc(-c2ccc(F)cc2)cs1)c1nc2cc(C(F)(F)F)ccc2n1CCOCCO (stereo not given) | 6 | 6 | 3 | 1 | 28*
COc1ccc2nc3ccccc3nc2c1N | 8 | -7 | -2 | -6 | 29*
COc1ccc(NC(=O)CCCn2cc([N+](=O)[O-])cn2)cc1 | 2 | -3 | 2 | -3 | 3
Cc1ccc(-c2nnc3sc(C4COc5ccccc5O4)nn23)cc1 (stereo not given) | -1 | -9 | 6 | -5 | 3
SMILES | A3G deaminase | ADAM10 inh | APOBEC3A inh | ADAM17 inh | CendR NRP1 mod
COc1cc(/C=N/NC(=O)c2ccc(NC(=O)C3CC3)cc2)ccc1OC(C)=O | -2 | 6 | 1 | -3 | 27*
COc1cc(C(=O)Nc2cc3c(cc2N2CCCCC2)n(C)c(=O)n3C)cc(OC)c1OC | -5 | -17 | -3 | -6 | 28*
COc1ccc(/C=N/NC(=O)c2cc(C34CC5CC(CC(C5)C3)C4)[nH]n2)cc1OC | -8 | -3 | -3 | -4 | 22*
C=CCNC(=O)CN(C(=O)Cc1cccc(OC(F)(F)F)c1)c1cccc(Br)c1 | x | 9 | x | 2 | x
COC(=O)[C@]1(CNC(=O)C(C)(C)C)CC(=O)N(C)[C@@H]1c1ccccc1 | x | -3 | x | -4 | x
CN(NC(=O)CN1C(=O)c2ccccc2C1=O)C1=NS(=O)(=O)c2ccccc21 | -6 | 10 | -1 | -1 | 2
COC(=O)CCCCCCCCC(O)CN(C)C (stereo not given) | 0 | 0 | 1 | -6 | -10
Cn1c(=O)c2[nH]c(CN(Cc3ccccc3)Cc3ccccc3)nc2n(C)c1=O | -8 | 0 | -4 | -1 | -11
Cc1c(C)[n+](=O)c(-c2ccc(Br)cc2)c(C)n1[O-] | 2 | -7 | -2 | -4 | 1
O=C(NCc1ccc(F)cc1)C1CCN(S(=O)(=O)c2ccc(Br)s2)CC1 | -7 | -2 | 1 | 1 | 30*
COc1ccc(CCNC(=O)COC(=O)/C=C/c2cc(OC)ccc2OC)cc1 | 3 | -112 | 2 | -41 | 10
Cc1cccnc1NC(=O)c1ccco1 | -6 | -4 | 0 | 0 | 22*
O=C(Nc1ccccc1)OCCN1CCCC12CCC(c1ccccc1)CC2 (stereo not given) | x | -10 | x | -9 | x
O=C(COc1ccccc1)Nc1ccc(-c2ccc(N3CCOCC3)nn2)cc1 | -9 | -20 | 1 | -10 | 22*
CC(=O)N1CCN(C2c3cccc4cccc(c34)C2NS(=O)(=O)c2ccccc2)CC1 (stereo not given) | -7 | 11 | -20 | 0 | 10
COC(=O)Cc1nnn2c1[C@@H](C)[C@@H](c1ccccc1Br)O[C@@H](C)C2 | x | 0 | x | -2 | x
CCc1ccc(-c2ccc3nnc(SCC(N)=O)n3n2)cc1 | -1 | -111 | -2 | -36 | 24*
O=C(NNC(=O)c1ccc2ccccc2c1)c1ccc(Cl)c(Cl)c1 | x | -7 | x | -2 | 26*
O=C(NC1C2CC3CC(C2)CC1C3)C1CCCCC1 (stereo not given) | -1 | 4 | -6 | 8.6* | 4
COc1ccc(F)cc1-c1cc(C(=O)NCc2cccc(C(F)(F)F)c2)[nH]n1 | x | 11 | x | 5 | 18*
COC/C=C/C1=CC2=CC(=O)C(C)(OC(=O)c3cnc4ccccc4n3)C(=O)C2=CN1CCN1CCOCC1 (stereo not given) | -4 | -3 | 2 | -4 | 8
